Assay results published in the supplement of paper PMC13380429.

Test system: Vero E6 infected with SARS-CoV-2
Test: inhibition of SARS-CoV-2 cytopathic effect; higher = more antiviral protection, active = above 15
Conditions: 833.33 nM; 48 h

Question: For `Cn1c(CNc2ccc(C(=N)N)cc2)nc2cc(C(=O)N(CCC(=O)O)c3ccccn3)ccc21` [dabigatran], which “inhibition of SARS-CoV-2 cytopathic effect” value (“inhibition” below) is on record?
Answer: The value was 0.58% (inactive).

Question: `COC(=O)N/N=C/c1c[n+]([O-])c2ccccc2[n+]1[O-]` [carbadox] was tested. Which “inhibition” value did it give?
Answer: The value was -11.6% (inactive).

Question: `Clc1ccc2nsnc2c1NC1=NCCN1` [tizanidine] was tested. Which “inhibition” value did it give?
Answer: The value was 2.93% (inactive).

Question: With `COc1cc2c(NC3CCN(C)CC3)nc(N3CCCN(C)CC3)nc2cc1OCCCN(C)C` as the molecule, how does the “inhibition” value read?
Answer: Its value is 3.57% (inactive).

Question: `C/C=C1/[C@H](O[C@@H]2O[C@H](CO)[C@@H](O)[C@H](O)[C@H]2O)OC=C(C(=O)OC)[C@H]1CC(=O)OCCc1ccc(O)c(O)c1` [oleuropein] was tested. Which “inhibition” value did it give?
Answer: The value was 0.43% (inactive).

Question: Which “inhibition” value does the source give for `CS(=O)(=O)c1ccc(Oc2cc(F)cc(C#N)c2)c2c1[C@H](O)C(F)(F)C2` here?
Answer: Its value is -1.3% (inactive).

Question: How did the “inhibition” value turn out when `FC(F)(F)Oc1ccc2nc(-c3ccc(OCCOCCOc4ccc(-c5nc6ccc(OC(F)(F)F)cc6[nH]5)nc4)cn3)[nH]c2c1` was run?
Answer: Its value is 3.47% (inactive).

Question: With `O=C(NN1C(=O)[C@@H]2[C@@H]3C=C[C@@H]([C@H]4C[C@@H]34)[C@@H]2C1=O)c1ccc(C(F)(F)F)cc1` [tecovirimat] as the molecule, how does the “inhibition” value read?
Answer: Its value is 0.04% (inactive).

Question: Which “inhibition” value does the source give for `C=C1CC[C@H](O)C/C1=C/C=C1\CCC[C@]2(C)[C@@H]([C@H](C)CCCC(C)(C)O)CC[C@@H]12` [calcifediol] here?
Answer: Its value is -0.54% (inactive).

Question: For `CCNC(=O)CC[C@H](N)C(=O)O` [L-theanine], which “inhibition” value is on record?
Answer: Its value is -0.63% (inactive).

Question: Which “inhibition” value does the source give for `COc1ccc(CC(C)NCC(O)c2ccc(O)c(NC=O)c2)cc1` (stereo not given) [formoterol] here?
Answer: Its value is 0.54% (inactive).

Question: For `CNC(=O)[C@@H](Cc1ccccc1)N(C)C(=O)[C@@H](Cc1ccc2ccccc2c1)N(C)C(=O)/C=C/CC(C)(C)N` [tabimorelin], which “inhibition” value is on record?
Answer: Its value is 2.19% (inactive).

Question: `CC(C)OC(=O)CNC(=O)[C@H](CS)NC(=O)CC[C@H](N)C(=O)O` [glutathione-monoisopropyl-ester] was tested. Which “inhibition” value did it give?
Answer: Its value is 0.55% (inactive).

Question: Which “inhibition” value does the source give for `COc1cn(-c2ccc(-n3cccn3)cc2F)nc(-c2ccnn2-c2ccccc2)c1=O` here?
Answer: The value was 2.26% (inactive).

Question: For `S=C(S)N1CCCC1` [pyrrolidine-dithiocarbamate], which “inhibition” value is on record?
Answer: The value was 12.7% (inactive).

Question: `O[C@H]1CC[C@H](Nc2ncc3nc(Nc4c(F)cc(F)cc4F)n([C@H]4CCOC4)c3n2)CC1` was tested. Which “inhibition” value did it give?
Answer: The value was -0.04% (inactive).

Question: Which “inhibition” value does the source give for `COc1ccccc1C(=O)Nc1cccc(NC(=O)c2cccc(C)c2)c1` here?
Answer: The value was 0.39% (inactive).

Question: With `CN(C)CC(c1ccc(O)cc1)C1(O)CCCCC1` (stereo not given) [desvenlafaxine] as the molecule, how does the “inhibition” value read?
Answer: Its value is 1.89% (inactive).

Question: With `CC(C)NC(=O)N1CC[C@H](NC2=Nc3cc(F)ccc3N(CC(F)F)c3ccc(Cl)cc32)C1` as the molecule, how does the “inhibition” value read?
Answer: Its value is 8.12% (inactive).

Question: For `[O-][n+]1ccccc1[S-].[O-][n+]1ccccc1[S-].[Zn+2]` [pyrithione-zinc], which “inhibition” value is on record?
Answer: Its value is 29.9% (active).

Question: With `CCOc1cc([C@@H](CS(C)(=O)=O)N2C(=O)c3cccc(NC(C)=O)c3C2=O)ccc1OC` [apremilast] as the molecule, how does the “inhibition” value read?
Answer: Its value is -0.47% (inactive).

Question: For `C/C=C/c1cc(OC)c(OC)cc1OC` [alpha-asarone], which “inhibition” value is on record?
Answer: Its value is -3.9% (inactive).

Question: Which “inhibition” value does the source give for `CN(C)CC[C@H](CSc1ccccc1)Nc1ccc(S(=O)(=O)NC(=O)c2ccc(N3CCN(Cc4ccccc4-c4ccc(Cl)cc4)CC3)cc2)cc1[N+](=O)[O-]` here?
Answer: Its value is -16.3% (inactive).

Question: Which “inhibition” value does the source give for `CC(C)(C)NCC(O)c1cc(O)cc(O)c1` (stereo not given) here?
Answer: The value was -0.02% (inactive).

Question: How did the “inhibition” value turn out when `C[C@]12CC[C@H]3[C@@H](CC[C@@]45O[C@@H]4C(O)=C(C#N)C[C@]35C)[C@@H]1CC[C@@H]2O` [trilostane] was run?
Answer: Its value is 0.24% (inactive).

Question: For `O=C1CN(/N=C/c2ccc(-c3ccc([N+](=O)[O-])cc3)o2)C(=O)N1` [dantrolene], which “inhibition” value is on record?
Answer: Its value is -0.88% (inactive).

Question: How did the “inhibition” value turn out when `CCCCn1c(-c2ccccc2)nc(-c2ccccc2)c1CN(Cc1ccc2c(c1)OCO2)Cc1ccc2c(c1)OCO2` was run?
Answer: Its value is 0.71% (inactive).

Question: Which “inhibition” value does the source give for `CC(CN1c2ccccc2Sc2ccccc21)N(C)C` (stereo not given) [promethazine] here?
Answer: The value was 0.5% (inactive).

Question: `C=CC(=O)Nc1cccc(Oc2nc(Nc3ccc(N4CCN(C)CC4)cc3OC)ncc2Cl)c1` was tested. Which “inhibition” value did it give?
Answer: Its value is -9.12% (inactive).

Question: Which “inhibition” value does the source give for `Cc1onc(-c2ccccc2Cl)c1C(=O)N[C@@H]1C(=O)N2[C@@H]1SC(C)(C)[C@@H]2C(=O)O` [cloxacillin] here?
Answer: Its value is 3.43% (inactive).

Question: How did the “inhibition” value turn out when `CCCCCCCCCCCCCCCCCCCCCCCCC(=O)O` [pentacosanoic-acid] was run?
Answer: The value was -0.23% (inactive).

Question: Which “inhibition” value does the source give for `Cc1cc(C)nc(NS(=O)(=O)c2ccc(NC(=S)NC(=O)COc3ccc(Br)cc3Cl)cc2)n1` here?
Answer: Its value is -2.23% (inactive).

Question: Which “inhibition” value does the source give for `CC(=O)Oc1cc2c(s1)CCN(C(C(=O)C1CC1)c1ccccc1F)C2` (stereo not given) [prasugrel] here?
Answer: Its value is 2.1% (inactive).

Question: How did the “inhibition” value turn out when `CN1CCN(CCCN2c3ccccc3Sc3ccc(S(=O)(=O)N(C)C)cc32)CC1` [thioproperazine] was run?
Answer: Its value is 0.03% (inactive).

Question: How did the “inhibition” value turn out when `CCCCCCCCCCCC[N+](C)(C)CCOc1ccccc1` [domiphen] was run?
Answer: Its value is 0.26% (inactive).

Question: With `COC[C@H]1OC(=O)c2coc3c2[C@@]1(C)C1=C(C3=O)[C@@H]2CCC(=O)[C@@]2(C)C[C@H]1OC(C)=O` [wortmannin] as the molecule, how does the “inhibition” value read?
Answer: Its value is -4.43% (inactive).

Question: How did the “inhibition” value turn out when `O=C1O[C@H]([C@@H](O)CO)C(O)=C1O` was run?
Answer: Its value is -0.21% (inactive).

Question: `Oc1ccc2c3c1O[C@H]1c4[nH]c5ccccc5c4C[C@@]4(O)[C@@H](C2)N(CC2CC2)CC[C@]314` [naltrindole] was tested. Which “inhibition” value did it give?
Answer: The value was 0.82% (inactive).

Question: How did the “inhibition” value turn out when `Cc1ccc2c(=O)c3ccccc3n(CCCN)c2c1C` was run?
Answer: The value was 1.46% (inactive).

Question: Which “inhibition” value does the source give for `CNCCN(C)Cc1c[nH]nc1-c1ccc(O[C@H]2C[C@H](OCCC3CCOCC3)C2)cc1` here?
Answer: The value was 1.11% (inactive).
